In PMC4336329 (PLoS ONE, 2015):
About 14,000 (4.5%) of roughly 310,000 compounds showed an effect of 50% or more. Effects have a minus sign here. This is one part of a sample in which strong results are shown more often than they occur.

Target: human ether-à-go-go-related gene (hERG) potassium channel (human, UniProt Q12809)
Test: primary screen, population patch clamp on CHO cells stably expressing hERG; higher = less effect of the substance
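Further: peak tail current of the secondary pulse compared with the same well before compound.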

human ether-à-go-go-related gene (hERG) potassium channel, sequence (Q12809 whole entry, looked up): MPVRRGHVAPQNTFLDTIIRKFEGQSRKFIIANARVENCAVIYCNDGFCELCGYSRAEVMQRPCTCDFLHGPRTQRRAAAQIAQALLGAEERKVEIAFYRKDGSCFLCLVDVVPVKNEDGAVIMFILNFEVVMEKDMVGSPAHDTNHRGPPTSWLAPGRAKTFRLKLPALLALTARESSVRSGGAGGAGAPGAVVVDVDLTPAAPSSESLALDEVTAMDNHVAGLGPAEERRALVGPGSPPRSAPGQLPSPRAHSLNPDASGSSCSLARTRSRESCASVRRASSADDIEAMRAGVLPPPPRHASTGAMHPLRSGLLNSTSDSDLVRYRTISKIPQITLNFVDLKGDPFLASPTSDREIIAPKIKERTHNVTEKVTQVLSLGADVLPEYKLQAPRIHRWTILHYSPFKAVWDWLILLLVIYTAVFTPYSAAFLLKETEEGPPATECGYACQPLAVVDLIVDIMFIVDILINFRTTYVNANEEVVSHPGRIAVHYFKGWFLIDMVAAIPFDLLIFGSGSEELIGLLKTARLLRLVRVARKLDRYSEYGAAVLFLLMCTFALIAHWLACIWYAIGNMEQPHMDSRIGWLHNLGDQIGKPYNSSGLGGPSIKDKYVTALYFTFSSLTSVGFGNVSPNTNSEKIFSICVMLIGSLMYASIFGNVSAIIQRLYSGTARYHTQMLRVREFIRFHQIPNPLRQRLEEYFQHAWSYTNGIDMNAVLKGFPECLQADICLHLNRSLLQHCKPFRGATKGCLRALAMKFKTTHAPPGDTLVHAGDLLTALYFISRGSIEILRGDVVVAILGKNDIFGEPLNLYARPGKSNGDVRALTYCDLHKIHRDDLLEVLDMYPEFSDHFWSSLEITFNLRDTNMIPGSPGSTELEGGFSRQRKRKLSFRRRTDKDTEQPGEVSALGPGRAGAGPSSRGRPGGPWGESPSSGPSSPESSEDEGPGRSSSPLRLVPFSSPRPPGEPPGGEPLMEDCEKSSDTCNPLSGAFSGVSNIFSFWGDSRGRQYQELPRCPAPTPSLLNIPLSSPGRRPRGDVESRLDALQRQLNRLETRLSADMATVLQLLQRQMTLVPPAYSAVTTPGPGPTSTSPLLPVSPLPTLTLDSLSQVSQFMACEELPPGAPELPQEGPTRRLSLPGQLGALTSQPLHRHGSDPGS

SMILES	hERG current change (%, negative = inhibition) at 10uM [%]
CNC(=S)N/N=C/c1cc(C)ccc1C	20.7
C=CCn1c(SCC(=O)N2CCCCCC2)nc2ccccc2c1=O	-59.2
CCn1cc(S(=O)(=O)N2CCN(c3ccc(Cl)cc3)CC2)cn1	7.96
O=C(CN(C(=O)c1csnn1)c1cccc(Cl)c1)NC1CCCC1	-2.38
Cc1ccc2nc(C3CCN(C(=O)NCc4ccccc4)CC3)[nH]c2c1	-30
CC(=O)c1sc(NC(=O)c2cc(=O)c3ccccc3o2)nc1C	10.1
CCOC(=O)N1CCN(CC(=O)Nc2ccc(F)cc2F)CC1	-28.6
Cc1nn(C)c(C)c1NS(=O)(=O)c1ccccc1Cl	4.16
CCOC(=O)c1oc2ccccc2c1NC(=O)COc1cccc(OC)c1	10.4
CCOC(=O)C(C(=O)NCC1CCCO1)C1CCCCC1 (centres unmarked)	12
O=C(NC(=S)Nc1ncccn1)c1ccccc1Cl	11.8
CCn1cnc2cc(NCc3ccc(C)cc3)ccc21	-40.4
Cn1c(O)c(N=Nc2ccc(S(=O)(=O)N3CCOCC3)cc2)c(=O)n(C)c1=O	10.8
O=C(CN1CCN(S(=O)(=O)c2ccc(Br)cc2)CC1)Nc1ccc2c(c1)OCCO2	-27.9
CN(C)CCCn1c(NC(=O)C2CCCCC2)nc2ccccc21	-27.3
O=C(O)c1ccc(S(=O)(=O)N2CCC(n3nnc4cc(C(F)(F)F)ccc43)CC2)cc1	-37.7
COc1ccc2[nH]c3c(N4CCN(Cc5ccc6c(c5)OCO6)CC4)ncnc3c2c1	-18.8
Cl.O=C(NCC(c1cccs1)N1CCOCC1)c1cc2ccccc2o1 (centres unmarked)	-15.7
NS(=O)(=O)c1ccc(CCNC(=O)/C=C/c2cccc([N+](=O)[O-])c2)cc1	-13.7
CC1(c2ccccc2)NC(=O)N(CC(=O)Nc2ccccc2C(=O)NC2CC2)C1=O (centres unmarked)	-22.5
COc1cc2c(cc1OC)C(C)NCC2.Cl (centres unmarked)	14.1
COc1ccc2c(c1OC)C(=O)OC2c1c(O)n(Cc2ccc(F)cc2)c(=O)[nH]c1=O (centres unmarked)	3.09
O=C(C1CCC(CNS(=O)(=O)c2cccc3nsnc23)CC1)N1CCN(c2ccccn2)CC1 (centres unmarked)	-53.9
CCOC(=O)C1(Cc2cccc(OC)c2)CCN(C2CCOCC2)CC1	-68.7

SMILES	hERG current change (%, negative = inhibition) at 10uM [%]
CCCn1c(SCC(=O)Nc2c(C)cccc2CC)nnc1C(C)C	3.71
O=C(Nc1cccc(O)c1)c1noc2c1CCCCC2	-8.56
Cc1sc2ncnc(NCC3COc4ccccc4O3)c2c1C (centres unmarked)	-13.6
CCn1c(SCC(=O)c2ccc(Cl)s2)nnc1-c1cccs1	-35.5
O=S(=O)(O)c1nc2ccccc2n1Cc1ccccc1	-10.5
CCOc1ccccc1NC(=O)COC(=O)CC(NC(N)=O)c1ccc(Cl)cc1 (centres unmarked)	-68.4
CN(Cc1ccccc1)C(=O)C1CCCN(c2ncnc3c2nc2n3CCCCC2)C1 (centres unmarked)	-66
O=C(NCCc1ccccc1)c1cccc(Br)c1	2.53
O=C1CC(=O)N(c2ccccc2)C(=O)N1c1ccccc1	2.76
CCCCn1c(-c2cccc(Br)c2)nc2cc3[nH]c(=O)c(C(C)C)nc3cc21	4.08
CCOC(=O)[C@H]1[C@H]2COc3cc(OC)ccc3[C@@H]2N2C(=O)CN(Cc3ccc(OC)cc3)C(=O)[C@@]12C	-1.96
COC(=O)c1cccnc1-n1c(=O)c2cccnc2n(Cc2ccc(Cl)cc2)c1=O	-26.6
CCCc1ccc2oc(C(=O)N3CCCC3)c(C)c2c1	-7.11
CCN1CCN(c2cc(C)c3cc(NC(=O)c4cccnc4Cl)ccc3n2)CC1	-6.83
O=C(NC1CC1)C1CCN(C2CCN(Cc3ccccc3C(F)(F)F)CC2)CC1	-53.1
Cc1cccc(OCC(=O)N2CCN(C(=O)c3ccco3)CC2)c1	-6.95
Cc1ccccc1CNc1nnnn1C	12.4
Cc1ccc(C(=O)c2c3ccc([N+](=O)[O-])cc3[n+]([O-])n2CCC(N)=O)cc1	-32.6
COc1cc(NC(=O)NCC2CCN(Cc3ccccc3C)CC2)cc(OC)c1OC	-2.71
Cc1c(C)n(Cc2ccccc2)c2ncnc(NCCCN(C)C)c12	-28.4
CCN(CC(=O)Nc1c(F)cccc1F)C(=O)c1cc(C)nc2ccccc12	9.3
CCn1c(SC/C=C/c2ccccc2)nnc1-c1cnccn1	-14.7
Cc1cc(NC(=O)CCC(=O)N(CC(=O)NC2CCCC2)c2ccc(Cl)cc2)no1	-16.7
